High-throughput results (PubChem BioAssay)
Akt phos inh: blocks phosphorylation of Akt; 360,000 compounds, 0.32% hits; Neuro2A IGF-stimulated pAkt S473 HTRF, 20 min; stronger effect = lower value; AID 651550; activity change, % for hits at 50 µM; in the data active = activity change below about -80%; inconclusive = mostly about -51% to -80%; note: % is set by controls: 0 for no effect and ±100 for the full control effect
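Single-point screen (50 µM final compound) in Neuro2A cells stimulated 20 min with 6 nM IGF at 37 deg C. After lysis, Ser473-phosphorylated Akt read by HTRF (ex 330 nm, em 615/665 nm) as the 665/615 ratio.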
12-LOX inh: ALOX12 (human) lipoxygenase inhibition. purified 12hLO, xylenol orange hydroperoxide absorbance. AID 1671190. Potency, µM (series often up to 108 µM), inactives show top-dose activity change, negative = inhibition, most hits filed as inhibitors. 580,000 compounds, 1.1% hits; note: potency is the fitted concentration of half-maximal effect; % is set by controls: 0 for no effect and ±100 for the full control effect
Target sequence (P18054 whole entry, looked up): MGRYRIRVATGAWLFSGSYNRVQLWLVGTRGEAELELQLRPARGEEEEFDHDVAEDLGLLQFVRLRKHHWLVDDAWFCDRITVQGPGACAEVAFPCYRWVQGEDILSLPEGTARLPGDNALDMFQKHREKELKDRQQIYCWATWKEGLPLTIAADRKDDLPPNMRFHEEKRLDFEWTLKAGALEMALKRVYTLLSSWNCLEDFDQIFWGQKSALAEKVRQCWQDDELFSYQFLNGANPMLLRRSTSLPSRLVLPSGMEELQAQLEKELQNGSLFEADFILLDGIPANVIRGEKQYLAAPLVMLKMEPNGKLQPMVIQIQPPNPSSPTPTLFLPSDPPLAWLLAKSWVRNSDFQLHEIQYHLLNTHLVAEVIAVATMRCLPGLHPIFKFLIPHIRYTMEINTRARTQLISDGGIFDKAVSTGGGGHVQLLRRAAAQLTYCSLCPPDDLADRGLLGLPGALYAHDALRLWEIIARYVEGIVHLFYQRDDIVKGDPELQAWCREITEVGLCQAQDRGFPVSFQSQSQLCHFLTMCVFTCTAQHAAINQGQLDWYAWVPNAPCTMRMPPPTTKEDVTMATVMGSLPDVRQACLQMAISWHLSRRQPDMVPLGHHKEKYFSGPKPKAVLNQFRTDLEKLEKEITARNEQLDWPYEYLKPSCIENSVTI
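Hydroperoxide product was detected by ferrous iron/xylenol orange as the 573 to 405 nm absorbance ratio. Arachidonic acid at 40 uM (final) was turned over for 30 min at room temperature by 150 nM human 12hLO, pH 7.0 Hepes buffer, after 15 min compound preincubation.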
Vif-APOBEC3G blk: blocks the Vif interaction with human APOBEC3G | Q9HC16 | HeLa A3G-eYFP + Vif (tagged APOBEC3G with the HIV-1 protein that degrades it), YFP fluorescence, overnight | Potency, µM (top dose mostly 46.1 µM), inactives show top-dose activity, negative = active, actives largely listed as inhibitors | 410,000 compounds, 0.076% hits | AID 602310; note: potency is the fitted concentration of half-maximal effect; % is set by controls: 0 for no effect and ±100 for the full control effect; nearly all actives have a fitted effect of over 60% in size
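HeLa cells stably expressing Vif and C-terminally eYFP-tagged A3G, seeded overnight at 37 deg C, then exposed to compound by pintool overnight at 37 deg C. Rise in yellow fluorescence (Ex 488/Em 500-530, Acumen) marks blocked Vif-driven A3G degradation.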
S-ASM inh: human S-ASM enzyme inhibition; placental ASM, HMU-PC fluorogenic substrate, 60 min; Potency, µM (doses to about 57.5 µM), for inactives: top-dose activity change, negative = inhibition, usual class: inhibitors; 340,000 compounds, 0.006% hits; AID 504937; note: potency is the fitted concentration of half-maximal effect
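HMU-PC0 cleavage (9 uM final) by human placental ASM, 60 min at 37 °C following 10 min compound exposure at RT; stopped at pH 10, fluorescence Ex 386/Em 447 nm.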
TSG101-PTAP inh: blocks PTAP/TSG101 interaction to inhibit HIV-1 budding | Q99816 | Fluorescence polarization, FITC-PTAP peptide / Tsg101 binding | Potency, µM (series often up to 115 µM), without a hit: at the top dose activity change, negative = inhibition, usual class: inhibitors | 340,000 tested, under 10 active | AID 493005; active = well fitted inhibition curve with a large enough effect in the main read-out, with a control signal flat, not every such curve was filed as active; inconclusive = small, poorly fitted or top-dose-only effect, or effect the other way, or a change in a side signal; inactive = no such curve, though single readings can be large or run the other way; note: potency is the fitted concentration of half-maximal effect; % of control where 0% means no effect
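Compounds were pin-transferred onto Tsg101 binding domain (10 uM final) in HEPES pH 7.5 buffer, then FITC-PTAP peptide was added at 50 nM final. After 20 min at RT, polarization reported peptide displacement across a qHTS concentration series.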
Vif-A3F inh: inhibitors of Vif-A3F interaction; 390,000 compounds, 0.2% hits; HeLa A3F-eYFP + Vif (tagged APOBEC3F with the HIV-1 protein that degrades it), YFP fluorescence increase; Potency, µM (doses to about 46.1 µM), for inactives: at the top dose activity, negative = active; AID 602313; note: potency is the fitted concentration of half-maximal effect; % of control where 0% means no effect; nearly all actives have a fitted effect of over 65% in size
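HeLa cells stably expressing A3F-eYFP plus Vif, plated and incubated overnight at 37 deg C, then exposed to compounds overnight at 37 deg C. Blocked degradation read as raised yellow fluorescence (Ex 488/Em 500-530).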
Numbers without * were called inactive; ! = a repeat was not active; [ ] = another dose, or the depositor's remark. Rows were chosen to be rich in hits. Some 1.4% of all compounds tested hit in one or more screens of this group. Unless noted, calls come from the whole dose curve; as a rule, active = well fitted curve in the direction sought with a large enough effect; inconclusive = small, poorly fitted or top-dose-only effect, or another doubt; inactive = no such curve, though single readings can be large; an effect the other way counts as inactive or inconclusive.

Screening Cc1ccccc1CC(=O)N1CCC2(CC1)NC(=O)N(c1cccc(F)c1)N2 returned 12-LOX inh 2.82µM*.
`CC(=O)O[C@H](CC(=O)O)C[N+](C)(C)C` gave Akt phos inh inactive, 12-LOX inh 35.5µM*!, Vif-APOBEC3G blk -0.7%, S-ASM inh 2.3%, TSG101-PTAP inh -2.0% and Vif-A3F inh 5.1%.
For CC(C)n1cc(/C=C/c2cc[n+](C)cc2)c2ccccc21 the results were Akt phos inh inactive, 12-LOX inh inconclusive, Vif-APOBEC3G blk 3.98µM*, S-ASM inh -20.1%, TSG101-PTAP inh inconclusive and Vif-A3F inh -497.9%.
`Cc1ccccc1-c1cc(=O)c2cc(NC(=O)c3ccco3)ccc2o1` gave 12-LOX inh -28.5%.
For O=C(c1cccnc1)N1CCCC(n2cc(-c3nc(-c4ccccc4)no3)nn2)C1 (stereo not drawn) the results were 12-LOX inh 39.8µM*.
Screening O=C(O)C(c1c[nH]c2ccc(Cl)cc12)N1CCN(c2ccc(F)cc2)CC1 (stereo not drawn) returned 12-LOX inh -6.8%.
For CCN(c1ccccc1)c1nnc(NC(=O)Nc2ccc(Br)c(C)c2)s1 the results were 12-LOX inh -23.9%, Vif-APOBEC3G blk 0.0% and Vif-A3F inh 0.4%.
`Cc1cc(Br)ccc1SCC(=O)OC/C(O)=C(\C#N)c1nc2ccccc2[nH]1` gave Akt phos inh inactive, 12-LOX inh -2.7%, Vif-APOBEC3G blk -5.9%, S-ASM inh -1.7%, TSG101-PTAP inh 11.1% and Vif-A3F inh 25.1µM*.
COC(=O)CN(c1ccc(C)c(Cl)c1)S(C)(=O)=O was read as Akt phos inh -90.5%*, 12-LOX inh inconclusive, Vif-APOBEC3G blk -5.0%, S-ASM inh -2.1% and TSG101-PTAP inh -6.1%.
COc1ccc(/C=C2\C(=O)ON=C2c2cccc([N+](=O)[O-])c2)cc1 was read as 12-LOX inh 31.6µM*.
O=c1ccc(-c2cc(-c3cccc4cn[nH]c34)cn3cncc23)c[nH]1 was read as 12-LOX inh 31.6µM*.
`CC(C)Cc1ccc(CN2C(C)C(=O)N(Cc3cn(Cc4ccco4)nn3)CCS2(=O)=O)cc1` (stereo not drawn) gave Akt phos inh inactive, 12-LOX inh 14.1µM* and Vif-APOBEC3G blk -12.6%.
`CCCN1C(=O)/C(=C/c2ccc(N3CCOCC3)cc2)NC1=S` gave Akt phos inh inactive, 12-LOX inh inconclusive, Vif-APOBEC3G blk inconclusive, S-ASM inh -21.2%, TSG101-PTAP inh inconclusive and Vif-A3F inh inconclusive.
Cc1ccc2nc(Cl)c3cc(C(=O)NC4CCCC(C)C4C)sc3c2c1 (stereo not drawn) was read as 12-LOX inh -4.0%.
COc1ccc(C2=NN(c3nc4ccccc4s3)C(=O)/C2=C\N(C)C)cc1 was read as Akt phos inh inactive, 12-LOX inh 22.4µM*, Vif-APOBEC3G blk -1.2%, S-ASM inh 14.6%, TSG101-PTAP inh -4.3% and Vif-A3F inh -8.4%.
Cc1ccc2nc(N3C(=O)C(O)=C(C(=O)c4ccco4)C3c3ccc(C)o3)sc2c1 (stereo not drawn) was read as Akt phos inh inactive, 12-LOX inh inconclusive, Vif-APOBEC3G blk 3.4%, S-ASM inh 18.1%, TSG101-PTAP inh 2.9% and Vif-A3F inh -3.3%.
For COC(=O)c1cc(=O)nc2sc3cc(OC)ccc3n12 the results were Akt phos inh -114.4%*, 12-LOX inh 8.1%, Vif-APOBEC3G blk -11.1%, S-ASM inh 5.0%, TSG101-PTAP inh -7.0% and Vif-A3F inh 1.9%.
